Source: PubChem
Sampled rows, rich in hits. Any-hit rate of the full collection: about 19%.
IL-1B inflam inh: blocks inflammasome-driven IL-1 beta release | activity change, % at 57.5 µM | THP-1 LPS/ATP IL-1B secretion, AlphaLISA, 16 h; hits give low values | 4.7% of 360,000 active | AID 743279; in the data active means activity change below about -50%; inconclusive means mostly about -30% to -49%; further: on the % scale 0 is the no-effect control and ±100 the full control effect
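Secreted IL-1B measured by AlphaLISA bead assay after 16 h compound exposure of THP-1 cells; compounds (final up to 57.5 uM) added 1 h before LPS (250 ng/mL) and ATP (1.25 mM) stimulation; lower signal means less secretion.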
TDP1 block: TDP1 (human) enzyme inhibition; Q9NUW8; recombinant TDP1, AlphaScreen DNA substrate cleavage; Potency, µM (titrated, usually from 130 µM), for inactives: at the highest dose activity change, negative = inhibition, hits mostly inhibitors; 0.28% of 350,000 active; AID 485290; further: potency means the concentration at half of the fitted maximal effect; on the % scale 0 is the no-effect control and ±100 the full control effect; nearly all actives have a fitted effect of over 40% in size
Target sequence (Q9NUW8 whole entry, looked up): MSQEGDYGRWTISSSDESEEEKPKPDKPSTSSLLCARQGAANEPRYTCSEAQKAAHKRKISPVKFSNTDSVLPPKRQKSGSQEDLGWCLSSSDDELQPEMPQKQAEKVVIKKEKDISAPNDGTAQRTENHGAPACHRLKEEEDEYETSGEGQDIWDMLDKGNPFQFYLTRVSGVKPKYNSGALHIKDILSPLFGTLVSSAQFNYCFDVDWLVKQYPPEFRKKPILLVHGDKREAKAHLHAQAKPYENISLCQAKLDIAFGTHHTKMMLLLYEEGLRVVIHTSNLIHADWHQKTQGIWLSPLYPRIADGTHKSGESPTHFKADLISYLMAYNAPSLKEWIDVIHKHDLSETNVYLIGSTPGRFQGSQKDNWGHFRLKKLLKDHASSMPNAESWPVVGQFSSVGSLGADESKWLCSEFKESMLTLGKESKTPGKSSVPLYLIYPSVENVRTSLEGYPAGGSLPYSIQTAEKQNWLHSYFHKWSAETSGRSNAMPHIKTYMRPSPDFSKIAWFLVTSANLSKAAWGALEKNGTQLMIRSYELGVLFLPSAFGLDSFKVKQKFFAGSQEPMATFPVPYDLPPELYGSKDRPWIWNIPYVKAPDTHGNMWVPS
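Signal: AlphaScreen proximity between streptavidin donor and anti-FITC acceptor beads on intact substrate. Reaction: Tdp1 1 nM, substrate 15 nM final, 5 min RT after 15 min compound preincubation.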
TGFb SMAD3 inh: blocks TGF-b signaling | Potency, µM (doses to about 46.1 µM), without a hit: at the highest dose activity, negative = inhibition, hits mostly inhibitors | HepG2 CAGA-GFP TGF-b/SMAD3 reporter, GFP fluorescence, 18 h; TGF-beta stimulated, 500 pg/mL final | 1.2% of 410,000 active; further: potency means the concentration at half of the fitted maximal effect; on the % scale 0 is the no-effect control and ±100 the full control effect; nearly all actives have a fitted effect of over 65% in size
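GFP signal (ex488/em500-530) from TGF-beta-stimulated HEPG2 CAGA-GFP cells, 500 pg/mL final, 18 h at 37 degrees C in DMEM plus 1% FBS, normalized to unstimulated and DMSO-stimulated controls.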
DT40 TDP1 no CPT: qHTS for Inhibitors of human tyrosyl-DNA phosphodiesterase 1 (TDP1): qHTS in cells in absence of CPT; DT40 Tdp1-/- hTDP1 cells, no CPT, ATP luminescence, 48 h; Potency, µM (doses to about 46.2 µM), for the others: at the top dose activity change, negative = growth inhibition, hits mostly inhibitors; 15% of 420,000 active; AID 686978, 2013; further: potency means the concentration at half of the fitted maximal effect; on the % scale 0 is the no-effect control and ±100 the full control effect; nearly all actives have a fitted effect of over 55% in size
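Seeded 400 DT40-hTDP1 cells/well (vehicle DMSO, no 20 nM CPT); pinned compounds; ≥48 hr at 37 °C; CellTiter-Glo luminescence as viability measure.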
HepG2 viability: kills HepG2 cells in TGF-b inhibitor counter-screen; HepG2 CAGA-GFP viability, ATP luminescence, 18 h; Potency, µM (series often up to 46.1 µM), for the others: top-dose activity change, negative = cytotoxicity, hits mostly cytotoxic; 0.76% of 410,000 active; AID 588856; further: potency means the concentration at half of the fitted maximal effect
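CellTiter-Glo luminescence gave cytotoxicity after 18 hours at 37 degrees C. The cells were HepG2 CAGA-GFP in 1% FBS DMEM, stimulated with 500 pg/mL TGF-beta after compound addition. %Activity was normalised to no-cell wells (complete cell-killing) and DMSO (no toxicity), and curves were fitted and classified.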
DT40 TDP1 CPT: growth inhibition of DT40 Tdp1-/-;hTDP1 cells with camptothecin (screen for TDP1 inhibitors); chicken DT40 Tdp1-/-;hTDP1 cells + 20 nM CPT, ATP luminescence, 48 h; Potency, µM (titrated, usually from 46.2 µM), for inactives: at the highest dose activity change, negative = growth inhibition, actives largely listed as inhibitors; 12% of 420,000 active; AID 686979; further: potency means the concentration at half of the fitted maximal effect; on the % scale 0 is the no-effect control and ±100 the full control effect; nearly all actives have a fitted effect of over 55% in size
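Chicken DT40 Tdp1-/- cells stably complemented with human TDP1 were seeded at 400 cells/well in medium containing 20 nM camptothecin, exposed to pin-transferred compounds, and grown at 37 °C for at least 48 hr. Viability was read as ATP luminescence.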
Numbers without * were called inactive; ? = inconclusive; · = no result given; [ ] = dose if it differs, or a comment. Unless noted, the call rests on the fitted dose curve; in most records, active means well fitted curve in the direction sought with a large enough effect; inconclusive means small, poorly fitted or top-dose-only effect, or another doubt; inactive means no such curve, though single readings can be large; an effect the other way counts as inactive or inconclusive.

SMILES	IL-1B inflam inh	TDP1 block	TGFb SMAD3 inh	DT40 TDP1 no CPT	HepG2 viability	DT40 TDP1 CPT
COc1ccc(NC(=O)CSc2nc(SC)ns2)cc1	21	·	30%	?	8%	?
COc1ccc(-n2c(NNC(C)=O)nc3sc4c(c3c2=O)CCCC4)cc1	-16	·	-9%	4.1µM*	-32%	3.3µM*
CCCCCCNc1nc2c(c(=O)n(C)c(=O)n2C)n1Cc1cccc(C)c1	·	3%	14%	·	-12%	·
Cc1cccc(C)c1NC(=O)CNC(=O)c1ccc(N2CCCC2=O)cc1	-7	1%	10%	5%	3%	12%
Cc1ccc2c(c1C)-c1c(ccc(C)c1C)C(=O)C2=O	-85*	·	2.5µM*	1µM*	4µM*	0.92µM*
C[C@@H]1C[C@H]2[C@@H]3C[C@H](F)C4=CC(=O)C(Cl)=C[C@]4(C)[C@@]3(F)[C@@H](O)C[C@]2(C)[C@@]1(O)C(=O)CO	·	9%	·	17µM*	·	?
Cc1cccc(-c2cc3nc(C)cc(C)n3n2)c1	56	6%	24%	?	3%	1%
Cc1sc2nc(SCC(=O)N(C)c3ccccc3)n(C)c(=O)c2c1C	0	7%	-27%	13µM*	-23%	18µM*
CCc1nc2ccc(C(=O)N(C)CCCN(C)C)cn2c1N(CC)CCOC	6	·	25%	8%	5%	18%
COC(=O)c1nnn(CC(=O)NC(=O)Nc2cccc(Cl)c2C)c1C(=O)OC	-9	3%	1%	-15%	-5%	-4%
CCOc1ccc2cc(S(=O)(=O)N3CCN(C)CC3)ccc2c1	-4	0%[56.1 µM]	-44%	23µM*	0%	?
CCOC(=O)c1ccc(-c2ccc(/C=N/NC(=O)CN(c3ccccc3Cl)S(C)(=O)=O)o2)cc1	-9	-3%	5%	23µM*	0%	?
CC(=O)Nc1cccc(/C(C)=N/Nc2nc3ccccc3s2)c1	-19	0%	-7%	?	-30%	?
Cc1cc(CNC(=O)[C@H](C)[C@@H]2C[C@@]2(C)[C@@H](NC(=O)OCc2ccccc2)c2ccccc2)nn1C	-10	-8%	-11%	?	-27%	23µM*
C=CCn1c(SCC(=O)Nc2ccc(Cl)cn2)nnc1C1CC1	40	6%	-3%	19%	9%	29%
COc1ccc(CN(Cc2ccccc2)C(=O)c2ccccc2)cc1COc1ccc(NC(C)=O)cc1	·	3%	·	·	·	·
CC(C)(C)c1nnc(N/N=C/c2cc(Br)ccc2O)n(N)c1=O	12	11%	?	2.3µM*	-37%	2.6µM*
Cc1ccc(/C=C/C(=O)N2CCN(S(=O)(=O)c3cccs3)CC2)o1	37	9%	-2%	-7%	-3%	5%
CCOC(=O)N1CCC(N(C(=O)Nc2ccccc2)C(C)CC)CC1 (stereo not drawn)	5	5%	-26%	?	0%	?
C[C@]12CCC(=O)C=C1CCC1C3CC[C@](O)(C(=O)CO)[C@@]3(C)CC3OC312 (stereo partly drawn)	·	6%	·	-2%[9.04 µM]	·	-11%[9.04 µM]
Cc1ccc(CNC(=O)c2cc3c(=O)n4ccccc4nc3n(Cc3ccco3)c2=N)cc1	-94*	4%	3%	15µM*	-21%	13µM*
CC(C)(C)OC(=O)C[C@@H]1C/C=C\C[C@@H](CC(=O)N(CCO)Cc2ccccc2)C(=O)N[C@H](C(C)(C)C)COC1=O	14	-3%	-16%	?	-15%	21µM*
C=CCn1c(C)cc(/C([O-])=C(/C(=S)Nc2ccc(OC(F)F)cc2)[n+]2ccc(N(C)C)cc2)c1C	-11	5%	-18%	18µM*	3%	26µM*
CC(=Nc1ccccc1C(F)(F)F)c1ccncc1	0	·	6%	-4%	-8%	1%
COCCNC(=O)C(c1ccc(C)cc1)N(Cc1ccco1)C(=O)CCC(=O)Nc1ccccn1 (stereo not drawn)	-12	12%	-10%	-23%	-6%	0%
SMILES	IL-1B inflam inh	TDP1 block	TGFb SMAD3 inh	DT40 TDP1 no CPT	HepG2 viability	DT40 TDP1 CPT
O=C(CCOc1ccccc1)Nc1ccccc1	23	-2%	-19%	7%	1%	21%
CSC1SCC2C(=O)N(C)C(C(C)C)C(=O)OCC(NC(=O)c3cnc4ccccc4n3)C(=O)NC(C)C(=O)N(C)C1C(=O)N(C)C(C(C)C)C(=O)OCC(NC(=O)c1cnc3ccccc3n1)C(=O)NC(C)C(=O)N2C (stereo not drawn)	-116*	·	-106%	-83%	35%	-72%
Cc1ccc(C2NC(=O)c3ccccc3N2)c(C)c1 (stereo not drawn)	15	·	-12%	2.9µM*	-3%	2.1µM*
CCc1c(C)nc(SCCOc2ccc(OC)cc2)[nH]c1=O	35	4%	4%	?	0.32µM*	?
Nc1ccc2nc(SCC(=O)Nc3ccc(N4CCOCC4)c(Cl)c3)sc2c1	-28	5%	-9%	23µM*	12%	?
Cc1cccc(CCNC(=O)C2CCN(c3nc4ccccc4nc3C(F)(F)F)CC2)c1	·	0%	-24%	?	0%	?
CC(C)Oc1ccc(/C=N/NC(=O)C2CCCN2S(=O)(=O)c2ccc(Cl)cc2)cc1 (stereo not drawn)	-1	6%	3%	21µM*	5%	?
O=C(CCNc1ccc(F)cc1)c1ccco1	-2	2%	?	7.3µM*	-45%	3.3µM*
Cc1cc(C)c2c(NC(=O)c3ccccc3Cl)c(C(=O)NCc3ccc(Cl)cc3)sc2n1	·	-5%	-14%	?	-13%	?
COc1cc2c(cc1NC(=O)COc1ccc(Br)c(C)c1)oc1ccccc12	·	·	34%	1%	5%	1%
c1ccc2[nH]c(-c3ccc4c(c3)OCO4)nc2c1	·	·	3%	18µM*	-64%	?
O=c1[nH]nc(N2CCOCC2)c(=O)[nH]1	1	-1%	-4%	16µM*	-25%	?
COc1cccc(/C=N/NC(=O)CCCC(=O)Nc2ccc(Br)cc2)c1	4	3%	0%	21µM*	2%	21µM*
